Measurements from PubChem BioAssay (EPA / NIEHS).
Calls of active or inactive are those of the source. Rule for the calls: active = hit-call score of the fitted dose curve at least 0.9, where 1 is the maximum; inactive = score below 0.9.

Read-out: Keratin 19 (KRT19), KRT19 (gene 3880)
Assay: LTEA_HepaRG_KRT19: Life Technologies and Expression Analysis (LTEA) Assay for Keratin 19 (KRT19) using HepaRG (AID 2283512)
Settings: mRNA level, 48 h; actives raise or lower the signal
Procedure, shortened: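 Gene-expression endpoint in the human liver line HepaRG after 48 h exposure to up to 100 uM test chemical with 0.5% DMSO vehicle; KRT19 mRNA by qRT-PCR, analyzed bidirectionally versus DMSO.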

Structure (SMILES) | outcome | AC50
Cc1ccccc1O | inactive | –
O=NN(c1ccccc1)c1ccccc1 | inactive | –
Cc1ccccc1CO[C@@H]1C[C@@]2(C(C)C)CC[C@]1(C)O2 | inactive | –
CCOCCOC(C)=O | inactive | –
CC1=C2C[C@H]3[C@@H](CC=C4C[C@@H](O)CC[C@@]43C)[C@@H]2CC[C@]12O[C@@H]1C[C@H](C)CN[C@H]1[C@H]2C | inactive | –
Cc1ccccc1[N+](=O)[O-] | inactive | –
CC(c1ccc(O)cc1)(c1ccc(O)cc1)c1ccc(O)cc1 | – | 50 µM (active)
Cc1cccc([N+](=O)[O-])c1 | inactive | –
CO/C=C(/C(=O)OC)c1ccccc1COc1cccc(C(F)(F)F)n1 | – | 12.4 µM (active)
C[C@]12CCC(=O)C=C1CC[C@@H]1[C@@H]2CC[C@]2(C)C(=O)CC[C@@H]12 | inactive | –
Cc1ccc(O)c(C)c1 | inactive | –
CN(C)CCO | inactive | –
O=C(O)C(F)(F)C(F)(F)C(F)(F)C(F)(F)C(F)(F)C(F)(F)C(F)(F)C(F)(F)C(F)(F)F | inactive | –
CN(C)c1nc(=O)n(C2CCCCC2)c(=O)n1C | inactive | –
CCOP(=S)(OCC)SCSC(C)(C)C | inactive | –
Oc1c(Cl)c(Cl)c(Cl)c(Cl)c1Cl | – | 6.33 µM (active)

Structure (SMILES) | outcome | AC50
ClC1=C(Cl)[C@]2(Cl)[C@@H]3[C@@H]4C[C@@H]([C@H]5O[C@@H]45)[C@@H]3[C@@]1(Cl)C2(Cl)Cl | inactive | –
O=S(=O)(O)C(F)(F)C(F)(F)C(F)(F)C(F)(F)F | inactive | –
CCC(C)c1cc([N+](=O)[O-])cc([N+](=O)[O-])c1O (stereo unspecified) | – | 2.53 µM (active)
ClC(Cl)=C(c1ccc(Cl)cc1)c1ccc(Cl)cc1 | inactive | –
CC#Cc1cc(C)nc(Nc2ccccc2)n1 | – | 22.8 µM (active)
C=CC(N)=O | inactive | –
CCCCCCCCCc1ccc(O)cc1 | inactive | –
CCC(C)(c1ccc(O)cc1)c1ccc(O)cc1 | inactive | –
CC(C)(c1ccccc1)c1ccc(O)cc1 | inactive | –
CCOC(=O)C(O)(c1ccc(Cl)cc1)c1ccc(Cl)cc1 | inactive | –
CCNc1nc(NC(C)C)nc(SC)n1 | – | 32.8 µM (active)
Nn1cnnc1 | inactive | –
O=C(O)C(F)(F)C(F)(F)C(F)(F)C(F)(F)C(F)(F)C(F)(F)C(F)(F)C(F)(F)F | – | 66.6 µM (active)
Oc1ccc(C(c2ccc(O)cc2)(C(F)(F)F)C(F)(F)F)cc1 | inactive | –
CCCCCCCCOC(=O)c1ccccc1C(=O)OCCCCCCCC | inactive | –
